Assay outcomes as filed in PubChem.
Tau fibril ThT = blocks human tau fibril formation measured by thioflavin T. P10636. recombinant tau K18 P301L, heparin-induced fibrillization, ThT fluorescence. Potency, µM (titrated, usually from 57.4 µM), for inactives: at the highest dose activity, negative = inhibition, hits mostly inhibitors. actives 2.1% (n = 270,000). AID 1460; further: on the % scale 0 is the no-effect control and ±100 the full control effect; nearly all actives have a fitted effect of over 55% in size
Target sequence (P10636 561-689 P618L limits assumed): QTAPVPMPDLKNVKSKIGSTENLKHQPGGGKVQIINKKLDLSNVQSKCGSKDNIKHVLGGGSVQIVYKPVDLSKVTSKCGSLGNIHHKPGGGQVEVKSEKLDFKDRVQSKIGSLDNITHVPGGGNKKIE
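Using a mix of unlabeled (15 uM) and Alexa 594-labeled (0.24 uM) tau K18 P301L, heparin-triggered fibrillization over 6 hr at 37 C was scored by ThT fluorescence.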
Tau FP inhib = tau fibrillization inhibition (FP); Potency, µM (doses to about 57.7 µM), for inactives: at the top dose activity, negative = inhibition, usual class: inhibitors; P10636; AID 1468; K18 P301L tau heparin fibrillization, Alexa594 FP, 6 h; actives 0.39% (n = 280,000); further: on the % scale 0 is the no-effect control and ±100 the full control effect; nearly all actives have a fitted effect of over 55% in size
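Steps: dispense K18 P301L tau (15 uM plus 0.24 uM Alexa 594 tracer, final) in pH 7 sodium acetate; add compound; add heparin (20 uM final); incubate 6 hr, 37 C; add ThT (30 uM final); after 1 hr ambient, read FP.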
HttQ103 aggreg = mutant huntingtin aggregation inhibition. PC12 HttQ103-GFP aggregates, Acumen cytometry, 40 h. Potency, µM (top dose mostly 46.1 µM), without a hit: at the highest dose activity change, negative = inhibition, actives largely listed as inhibitors. actives 1.1% (n = 220,000); further: on the % scale 0 is the no-effect control and ±100 the full control effect; nearly all actives have a fitted effect of over 60% in size
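Aggregate formation scored by laser-scanning cytometer (488 excitation, 500–530 emission) in lysed PC12 cells expressing Q103-GFP after 100 nM tebufenozide induction; library tested in dose series, with ATPLite reagent added in the multiplex.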
HTT ATP protect = protects HTT-Q103 PC12 cells, measured by ATP; Potency, µM (series often up to 56.4 µM), without a hit: cytoprotection (ATP increase), actives largely listed as activators; actives 0.14% (n = 230,000); AID 1471; PC12 HTT-Q103 induced, cytoprotection, ATP luminescence, 40 h; further: % of control where 0% means no effect; nearly all actives have a fitted effect of over 45% in size
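PC12 cells stably carrying ecdysone-inducible Htt exon 1 (Q103)–GFP were induced with 100 nM tebufenozide (final) alongside library compounds in a dose series. Cytoprotection was scored as retained ATP by ATPlite luminescence.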
Tau fluor cs = counter-screen for tau fibril formation inhibitors; AID 1463; Potency, µM (top dose mostly 57.7 µM), without a hit: at the highest dose activity change, negative = decrease; tau K18 P301L (four-repeat tau fragment) Alexa594 fluorescence, heparin fibrillization; actives 0.93% (n = 280,000); further: on the % scale 0 is the no-effect control and ±100 the full control effect; nearly all actives have a fitted effect of over 55% in size
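Human K18 P301L tau (15 uM unlabeled plus 0.24 uM Alexa 594-labeled, final) in 100 mM sodium acetate pH 7 was mixed with compound and 20 uM heparin and incubated 6 hr at 37 C.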
* marks the source's active call; other numbers are inactive results; ? = inconclusive; . = not tested or not shown; [ ] = another dose, or the depositor's remark. A selection: hits, their analogues and other compounds. The true share with any hit is near 3.7%. The call rests on the fitted dose curve; in most records, active means well fitted curve in the direction sought with a large enough effect; inconclusive means small, poorly fitted or top-dose-only effect, or another doubt; inactive means no such curve, though single readings can be large; an effect the other way counts as inactive or inconclusive. Potency means the concentration at half of the fitted maximal effect.

SMILES	Tau fibril ThT	Tau FP inhib	HttQ103 aggreg	HTT ATP protect	Tau fluor cs
O[C@@H]([C@H](O)[C@@H](O)CBr)[C@@H](O)CBr	.	.	.	-37%	.
Cc1cc(C)n(-c2nnc(N3CCN(c4ccc(F)cc4)CC3)nn2)n1	13µM*	5%	11µM*	-130%	-24%
O=C1NC(=S)/C(=C\c2ccc(-c3ccccc3Cl)o2)S1	7.9µM*	?	?	-20%[10 µM]	?
COc1ccc(CCNC(=O)c2cc(-c3ccc(C)c(C)c3)nc3ccccc23)cc1OC	0%	-1%	.	.	-18%
NC(=O)C[C@H](N)C(N)=O	.	.	.	3%[10 µM]	.
COc1ccc(-c2n[nH]c(C(F)(F)F)c2-c2cc3ccccc3o2)c(O)c1	18µM*	-1%	3.5µM*	12%[10 µM]	?
CN(C)c1ccc(N=Nc2ccccc2C(=O)OCC(=O)N(C)C2CCCCC2)cc1	7.9µM*	12%	?	-15%[10 µM]	?
O=c1c2cnn(-c3ccc(Cl)cc3)c2ncn1Cc1ccc(Cl)cc1Cl	-1%	-12%	.	.	-6%
CCOC(=O)c1ccc(NC(=O)c2c(NCc3sccc3C)sc3c2CCCCC3)cc1	32µM*	-21%	.	.	-28%
COC(=O)[C@H](N)Cc1ccc(Cl)cc1	.	.	.	5%[1.9 µM]	.
O=C(N/N=C/c1ccc(Br)o1)c1ccc2c(c1)OCCO2	?	8%	-22%	.	-9%
CN(C)c1ccc(S(=O)(=O)NCC(=O)OCC(=O)Nc2cc(Cl)cc(Cl)c2)cc1[N+](=O)[O-]	28µM*	?	3%	-11%[10 µM]	?
O=C1NC(=Nc2ccccc2)/C(=C/c2ccco2)S1	22µM*	-9%	8%	-10%[10 µM]	?
Nc1sc2c(c1C(=O)NC1CCS(=O)(=O)C1)CCCC2 (stereo not given)	32µM*	?	17%	-3%[10 µM]	?
O=[N+]([O-])c1ccc(-c2csc(N3CCc4ccccc4C3)n2)cc1	5µM*	11%	3%	1%[10 µM]	?
O=S(=O)(c1ccccc1)N1CN2CN(C1)CN(S(=O)(=O)c1ccccc1)C2	.	.	.	2%[10 µM]	.
CCn1c2ccccc2c2cc(NC(=O)CSc3nnc(-c4cccc(OC)c4)n3N)ccc21	?	2%	-2%	-1%[10 µM]	16µM*[quencher]
COC(=O)C1=C(C)N(Cc2ccccc2)[C@]23O[C@](C(=O)OC)(C(=O)N2C1c1ccccc1)C(c1ccccc1)C3C(=O)c1ccccc1 (stereo not given in full)	-15%[11.5 µM]	-5%[11.6 µM]	.	?	-16%[11.6 µM]
Nc1nonc1-c1nc2ccccc2n1CC(=O)O	-15%	7%	12%	2%	-6%
NC(=O)CC(NC(=O)c1ccccc1)c1ccc(NCCc2ccc(Cl)cc2)c([N+](=O)[O-])c1 (stereo not given)	13µM*	-12%	15%[9.22 µM]	25%[10 µM]	?
O=C(N=Nc1c(O)n(Cc2ccccc2)c2ccccc12)c1ccc(O)cc1	14µM*	-10%	-25%	0%[10 µM]	?
Brc1ccc(Nc2c3c(nc4nncn24)CCC3)cc1	?	-3%	.	.	-6%
CC(C)(C)c1ccc(-c2cn(-c3ccc(Br)cc3)c3[n+]2CCCS3)cc1	-6%	6%	1.3µM*	-39%[10 µM]	7%
CC1(C)CC(=O)C(C(c2cccc(O)c2O)C2C(=O)CC(C)(C)CC2=O)C(=O)C1	.	.	.	11%[10 µM]	.
CC(=O)[C@]1(O)Cc2c(O)c3c(c(O)c2[C@@H](O[C@H]2C[C@H](N)[C@H](O)[C@H](C)O2)C1)C(=O)c1ccccc1C3=O	3.5µM*	?	0.63µM*	-97%	?
SMILES	Tau fibril ThT	Tau FP inhib	HttQ103 aggreg	HTT ATP protect	Tau fluor cs
COCCCNS(=O)(=O)c1ccc2c(c1)OCCO2	1%	-6%	-3%	0%	0%
CCn1c(=O)c2cc(C(=O)NCCCN3CCN(C)CC3)sc2c2ccccc21	-11%	-1%	.	.	-9%
Cc1ccc(CN2CCN(CC(=O)NCc3ccccc3Cl)C2=O)cc1	-3%	-11%	.	.	-8%
N#C/C(=C\c1ccc(-c2ccc([N+](=O)[O-])cc2)o1)C(=O)Nc1nc(-c2cccs2)cs1	2.2µM*	7%	10%[9.22 µM]	-4%[10 µM]	?
Cc1ccc(N=C2NC(=O)/C(=C/C=C/c3ccco3)S2)cc1	6.3µM*	?	?	38%[10 µM]	?
O=C(N/N=C/c1cc([N+](=O)[O-])ccc1O)c1cc(-c2ccccc2)nc2ccccc12	?	11%	-5%	41%[10 µM]	?
CC(C)C1NC(=S)N(C2CCCCC2)C1=O (stereo not given)	-1%	5%	23%	.	-5%
C#CCCCO/N=C1/C[C@@H](O)[C@@H](O)[C@@H]2[C@@H]3C(=O)N(c4cccc(Oc5ccccc5)c4)C(=O)[C@H]3CC[C@@H]12	-2%[11.5 µM]	1%[11.6 µM]	.	-6%[10 µM]	-4%[11.6 µM]
COc1ccc(N=CC2=C(O)c3ccccc3C2=O)cc1	2.2µM*	-8%	4%	-103%	-14%
CC(C)(C)OC(=O)[C@H](Cc1ccccc1)NC(=O)c1nc[nH]c1C(=O)N[C@@H](Cc1ccccc1)C(=O)OC(C)(C)C	-6%	?	-4%[9.22 µM]	15%[10 µM]	-19%
O=C(N/N=C\c1ccccc1O)c1ccccc1O	-4%	-5%	.	-71%[1.9 µM]	-15%
COc1ccc(-n2c(C)cc(C(=O)CSc3ccc(NC(C)=O)cc3)c2C)cc1	?	0%	13µM*	-9%[10 µM]	?
O=C(CCn1cnc2onc(-c3ccc(F)cc3)c2c1=O)Nc1cccc(C(F)(F)F)c1	14%	22µM*	.	.	?
Cc1cccc(N/N=C/c2ccccc2O)c1	?	?	5%	27%[10 µM]	16µM*[quencher]
Cc1ncc(CO)c(/C=N/NC(=S)Nc2cccc(Cl)c2)c1O	?	8%	?	16%[10 µM]	?
Cc1ccc(-c2csc(=Nc3cccnc3)n2CCCN2CCCC2=O)cc1C	-2%	2%	-9%	0%[10 µM]	5%
CC1C/C(=C/c2ccncc2)C(=O)/C(=C/c2ccncc2)C1 (stereo not given)	8.9µM*	?	?	-15%	-22%
O=C1c2ccccc2-c2onc3c(Br)cc(NC4CCCCC4)c1c23	11µM*	?	.	.	-12%
Cc1c(NC(=O)Cc2ccc(F)cc2)cccc1-c1nc2cccnc2s1	8%	?	.	.	20µM*[quencher]
CC(=O)[C@@H](C)CCO[C@@]1(C)OCC[C@@H]1C	.	.	.	-6%[10 µM]	.
CCN(c1ccccc1)S(=O)(=O)c1nnc(NC(=O)c2cccs2)s1	2.2µM*	?	.	.	-13%
O=C(CCN1C(=O)c2ccccc2Sc2ncccc21)Nc1ccc(F)cc1	4%	4%	.	.	-1%
CCN(CC)c1ncnc2scc(C3COc4ccccc4O3)c12 (stereo not given)	?	-11%	?	21%[10 µM]	-9%
COC(=O)c1cccc(-c2ccc(C(c3c(C)[nH][nH]c3=O)c3c(C)[nH][nH]c3=O)o2)c1	7.9µM*	?	5%	-20%	-26%
CCOC(=O)c1cnc(-n2nc(C)cc2C)nc1Nc1ccccc1OC	-7%	7%	2%	-13%	-5%
O=C(Cn1nc(-c2ccccc2)c2cnc3ccccc3c21)Nc1ccccc1	5%	-9%	.	.	-4%
O=[N+]([O-])c1ccccc1CN1CCN(Cc2c[nH]c3ccccc23)CC1	-3%	5%	8.9µM*	-109%	-6%
Cc1noc(C)c1S(=O)(=O)NCCc1csc2nc(-c3ccc(F)cc3)nn12	0%	?	.	.	-25%
